Measurements from PubChem BioAssay.
Active and inactive are the calls of the source. No stated cut-off is given here; in the data, active means inhibition above about 28%; inactive means the rest.

Test: StAR promoter reporter inhibitors, counter-screen for LRH-1 inverse agonist project, cell-based, luminescence, high throughput (AID 651611)
Conditions: StAR promoter luciferase reporter counterscreen, at 3.6 µM, active compounds read high
With COc1ccc(-c2cc(NC=O)c3ncc(-c4ccc(C(C)=O)cc4)n3c2)cn1 the inhibition was 41.6% (active). In the case of O=C(Cc1ccc(Cl)cc1Cl)Nc1ccncc1, the inhibition is reported as 16.2% (inactive). For c1ccc(Oc2nc(-c3cccnc3)nc3ccccc23)cc1, the inhibition was 10.6% (inactive). With Cc1cc(O)c(NC(=O)c2cc([N+](=O)[O-])ccc2Cl)cc1C the inhibition was 35% (active). In the case of Cc1cc(C)n(-c2nc(Nc3ccccc3C(F)(F)F)nc(-n3nc(C)cc3C)n2)n1, the inhibition is reported as 20.8% (inactive). With COc1cccc(C2c3cc4c(cc3OC(N3CCOCC3)C2C)OCO4)c1O (centres undefined) the inhibition was 11.7% (inactive). For c1ccc(-n2nnnc2-c2cccc3ccccc23)cc1, the inhibition was 42% (active). In the case of COc1cc(-c2noc(C)c2/C=C/c2ccc(N)cc2)cc(OC)c1OC, the inhibition is reported as 64.6% (active). In the case of COc1ccccc1-n1c(SCC(=O)Nc2ccc(F)cc2)nc2c(c1=O)SCC2, the inhibition is reported as 10.4% (inactive). With O=C(Cn1cc(COc2ccc(C(=O)c3ccccc3)cc2)nn1)c1ccc(O)cc1 the inhibition was 25.8% (inactive). In the case of Cc1ccc(S(=O)(=O)N2CCc3ccccc3CC2)cc1, the inhibition is reported as 39.2% (active). In the case of CCCNC(=O)c1sc2c(c1C(=O)Nc1ccccn1)CCCC2, the inhibition is reported as -1.58% (inactive). With COc1ccc(CNC(=O)c2sc(=O)n(Cc3ccc(-c4ccccc4)cc3)c2C)cc1OC the inhibition was 26% (inactive). In the case of c1ccc(-c2nc(NCC3CCCO3)c3oc4ccccc4c3n2)cc1 (centres undefined), the inhibition is reported as -0.47% (inactive). With CCOC(=O)CC1CCCCN1C(=O)c1cc(COc2cccc3cnccc23)on1 (centres undefined) the inhibition was 39% (active). For CCCc1cc(=O)oc2cc(C)cc(OCC(=O)NC3CC3)c12, the inhibition was 2.08% (inactive). With COc1ccc(N2CCN(C(=O)CN3C(=O)NC4(CCCCCC4)C3=O)CC2)cc1 the inhibition was 7.32% (inactive). For CC(C)C(=O)N1CCN(c2ccccc2NC(=O)c2ccc([N+](=O)[O-])o2)CC1, the inhibition was 10.9% (inactive). With CN(C)c1ccc(C=c2c3ccccc3n3c2c2ccccc2[n+]3C)cc1 the inhibition was 54.9% (active). For CC(=O)c1ccsc1-c1c(C)cc2oc(=O)cc(-c3ccccc3)c2c1C, the inhibition was 8.02% (inactive). For O=C1CCCN2N=C(SCC(=O)Nc3ccc(Br)cc3)SC2=N1, the inhibition was -4.32% (inactive). In the case of COc1ccc(NC(=O)COc2cccc3c2CCN(C)C3=O)c(OC)c1, the inhibition is reported as 20.5% (inactive). With Cc1ccc(-c2csc(NC(=O)c3ccc([N+](=O)[O-])o3)n2)cc1 the inhibition was 3.07% (inactive). With COc1ccccc1N1CCN(C(=O)C2c3ccccc3Oc3ccccc32)CC1 the inhibition was 34.4% (active). For COCCn1c(SCC(=O)Nc2ccc(NC(C)=O)cc2)nc2ccccc2c1=O, the inhibition was 17% (inactive). For O=C(COC(=O)C1CC1)NCCc1ccc(Cl)cc1, the inhibition was 4.21% (inactive). With COc1ccc(S(=O)(=O)N2CCOCC2)cc1N=Nc1sc(N)nc1-c1ccccc1 the inhibition was 36.4% (active). With C[C@H](CO)N1C[C@H](C)[C@H](CN(C)Cc2ccncc2)Oc2cc(-c3ccccc3F)ccc2S1(=O)=O the inhibition was 12.8% (inactive). With CCCc1cc(=O)oc2cc(OCC(=O)NCc3ccccn3)ccc12 the inhibition was 10.6% (inactive). In the case of CC(=O)Nc1ccc(NC(=O)CSc2ccc(-c3ccco3)nn2)cc1, the inhibition is reported as 16.1% (inactive). With Oc1[nH]c2ccccc2c1N=NC(=S)N1CCOCC1 the inhibition was 74.8% (active). For COc1ccc(CC(N)c2csc(Nc3ncccn3)n2)cc1 (centres undefined), the inhibition was 49.2% (active). In the case of Cc1cc(-n2c(C)cc(C(=O)CSc3ncnc4ccccc34)c2C)no1, the inhibition is reported as 8.06% (inactive). In the case of COc1ccc(S(=O)(=O)N2CCCN(CC(=O)Nc3ccc(OC)c(Cl)c3)CC2)cc1, the inhibition is reported as 17.7% (inactive). With COc1cc2c(=O)[nH]c3cc([N+](=O)[O-])ccc3c2cc1[N+](=O)[O-] the inhibition was -3.92% (inactive). In the case of O=C(Nc1ccc(N2CCN(Cc3ccccc3F)CC2)cc1)c1ccc([N+](=O)[O-])o1, the inhibition is reported as 28.7% (active). With Cc1ccc(Cn2cnc3ccccc32)cc1C the inhibition was 2.29% (inactive). In the case of COc1ccc(N2CC(C(=O)N/N=C/c3ccc(C)cc3)CC2=O)cc1 (centres undefined), the inhibition is reported as 40.7% (active). In the case of O=C(CCl)Nc1cccc(Oc2cnccn2)c1, the inhibition is reported as 37.1% (active).
